The target of assay [1] is human Matrix Metalloproteinase-9 (MMP9), MMP9 (gene 4318) (UniProt P14780). Description: NVS_ENZ_hMMP9: NovaScreen (NVS) Enzymatic Assay for human Matrix Metalloproteinase-9 (MMP9) (AID 2283190).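 Further: cell-free recombinant MMP9 protease activity read by fluorescent substrate signal; active means inhibition seen as loss of fluorescence signal versus DMSO.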 Put shortly: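 Inhibition was scored as loss of fluorescence signal against DMSO controls. The recombinant protease was exposed to chemicals for 1 hour before reading; initial testing used 25 uM in duplicate.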
human Matrix Metalloproteinase-9 (MMP9), MMP9 (gene 4318), sequence (P14780 whole entry, looked up): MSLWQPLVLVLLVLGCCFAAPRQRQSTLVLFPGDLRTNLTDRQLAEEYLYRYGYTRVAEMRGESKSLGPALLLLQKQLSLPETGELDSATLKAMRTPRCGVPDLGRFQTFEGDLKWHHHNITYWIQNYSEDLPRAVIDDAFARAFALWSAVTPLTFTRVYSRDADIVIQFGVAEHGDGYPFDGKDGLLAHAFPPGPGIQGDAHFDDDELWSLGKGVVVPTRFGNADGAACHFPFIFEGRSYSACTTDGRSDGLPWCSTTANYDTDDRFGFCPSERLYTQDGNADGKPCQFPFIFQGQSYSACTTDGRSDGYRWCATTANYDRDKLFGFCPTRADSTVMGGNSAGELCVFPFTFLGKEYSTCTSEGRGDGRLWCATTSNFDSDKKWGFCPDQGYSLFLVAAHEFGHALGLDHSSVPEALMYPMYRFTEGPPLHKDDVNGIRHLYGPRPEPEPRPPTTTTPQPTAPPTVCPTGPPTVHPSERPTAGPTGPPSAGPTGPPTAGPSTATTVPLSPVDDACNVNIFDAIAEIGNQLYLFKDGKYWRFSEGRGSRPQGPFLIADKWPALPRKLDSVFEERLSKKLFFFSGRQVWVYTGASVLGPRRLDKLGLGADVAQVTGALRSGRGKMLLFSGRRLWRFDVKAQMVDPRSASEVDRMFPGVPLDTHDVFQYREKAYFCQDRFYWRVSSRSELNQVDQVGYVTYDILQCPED

For assay [2], the target named is human Insulin Receptor (InsR), INSR (gene 3643) (UniProt P06213). Description: NVS_ENZ_hInsR: NovaScreen (NVS) Enzymatic Assay for human Insulin Receptor (InsR) (AID 2283168). Put shortly: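 Cell-free enzyme assay read 1 h post-dose by fluorescence after substrate/product mobility-shift separation. Duplicate 25 uM primary screen, then singleton concentration-response up to 50 uM for compounds passing threshold; loss of signal vs DMSO.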

Assay [3] deals with human MAP Kinase-Activated Protein Kinase 2 (MAPKAPK2), MAPKAPK2 (gene 9261) (UniProt P49137). Description: NVS_ENZ_hMAPKAPK2: NovaScreen (NVS) Enzymatic Assay for human MAP Kinase-Activated Protein Kinase 2 (MAPKAPK2) (AID 2283178). The method, boiled down: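 Chemicals screened in duplicate at 25 uM, then to 50 uM top concentration in concentration-response, against recombinant human MAPKAPK2; substrate conversion read 1 hr post-dosing by fluorescence after electrophoretic mobility-shift separation, loss-of-signal relative to DMSO.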
human MAP Kinase-Activated Protein Kinase 2 (MAPKAPK2), MAPKAPK2 (gene 9261), sequence (P49137 whole entry, looked up): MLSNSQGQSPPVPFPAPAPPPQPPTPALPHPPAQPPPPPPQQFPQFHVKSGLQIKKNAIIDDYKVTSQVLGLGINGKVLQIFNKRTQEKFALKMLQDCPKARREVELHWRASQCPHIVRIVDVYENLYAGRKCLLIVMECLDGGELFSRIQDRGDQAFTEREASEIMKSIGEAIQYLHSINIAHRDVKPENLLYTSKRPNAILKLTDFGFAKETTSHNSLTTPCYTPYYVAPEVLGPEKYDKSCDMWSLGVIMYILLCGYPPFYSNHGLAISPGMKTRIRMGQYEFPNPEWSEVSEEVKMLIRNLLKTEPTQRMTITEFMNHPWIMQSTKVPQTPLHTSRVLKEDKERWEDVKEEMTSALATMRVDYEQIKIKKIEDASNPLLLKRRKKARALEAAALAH

For assay [4], the target named is human MET Proto-Oncogene, Receptor Tyrosine Kinase (MET), MET (gene 4233) (UniProt P08581). Description: NVS_ENZ_hMet: NovaScreen (NVS) Enzymatic Assay for human MET Proto-Oncogene, Receptor Tyrosine Kinase (MET) (AID 2283180). Put shortly: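 Hits from a 25 uM duplicate screen were retested in concentration series up to 50 uM. Enzyme activity was measured by fluorescence after electrophoretic separation of product from substrate, 1 h after compound addition, relative to DMSO.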

The target in assay [5] is Collagenase 3 (Homo sapiens) (UniProt P45452). Description: NVS_ENZ_hMMP13: NovaScreen (NVS) Enzymatic Assay for human Matrix Metalloproteinase-13 (MMP13) (AID 2283182). Put shortly:
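Recombinant MMP13 cleaving fluorescent substrate, cell-free, measured 1 h after dosing. Primary duplicate screen at 25 uM; actives tested in concentration-response up to 50 uM; loss of signal relative to DMSO.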

Assay [6] deals with human Mitogen- and Stress-activated Protein Kinase-1 (Msk1), RPS6KA5 (gene 9252) (UniProt O75582). Description: NVS_ENZ_hMsk1: NovaScreen (NVS) Enzymatic Assay for human Mitogen- and Stress-activated Protein Kinase-1 (Msk1) (AID 2283187). Put shortly: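 Chemicals first run in duplicate at 25 uM, with actives followed up in singleton concentration series to 50 uM maximum. Enzyme activity came from substrate/product mobility-shift separation with fluorescence detection after 1 h incubation of the recombinant protein.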
human Mitogen- and Stress-activated Protein Kinase-1 (Msk1), RPS6KA5 (gene 9252), sequence (O75582 whole entry, looked up): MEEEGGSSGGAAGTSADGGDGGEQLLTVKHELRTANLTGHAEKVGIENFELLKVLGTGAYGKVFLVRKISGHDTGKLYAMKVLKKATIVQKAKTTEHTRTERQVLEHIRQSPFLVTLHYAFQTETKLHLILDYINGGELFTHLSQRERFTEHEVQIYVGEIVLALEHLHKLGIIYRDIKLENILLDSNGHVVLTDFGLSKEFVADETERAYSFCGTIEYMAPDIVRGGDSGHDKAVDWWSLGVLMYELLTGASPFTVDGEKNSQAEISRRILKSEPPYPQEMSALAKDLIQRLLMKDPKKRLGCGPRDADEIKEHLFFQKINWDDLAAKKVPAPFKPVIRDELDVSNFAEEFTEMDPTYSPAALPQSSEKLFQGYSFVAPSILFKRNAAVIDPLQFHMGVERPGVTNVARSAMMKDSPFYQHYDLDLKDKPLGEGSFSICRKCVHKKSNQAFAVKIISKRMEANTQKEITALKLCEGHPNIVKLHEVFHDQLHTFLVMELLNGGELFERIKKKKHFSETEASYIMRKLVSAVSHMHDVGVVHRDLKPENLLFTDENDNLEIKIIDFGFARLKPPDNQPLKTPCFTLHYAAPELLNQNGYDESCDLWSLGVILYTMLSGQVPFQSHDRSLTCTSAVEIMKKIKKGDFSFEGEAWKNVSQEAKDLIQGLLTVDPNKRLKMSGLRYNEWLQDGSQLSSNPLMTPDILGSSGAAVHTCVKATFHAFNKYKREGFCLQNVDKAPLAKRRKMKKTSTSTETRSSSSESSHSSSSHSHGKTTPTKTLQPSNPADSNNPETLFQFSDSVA

The target of assay [7] is cAMP-dependent protein kinase catalytic subunit alpha (Homo sapiens) (UniProt P17612). Description: NVS_ENZ_hPKA: NovaScreen (NVS) Enzymatic Assay for human Protein Kinase A (PKA) (AID 2283192). The method, boiled down: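 Cell-free kinase activity read by fluorescence after mobility-shift separation of substrate and product, 1 h post-dosing. Single-concentration duplicate screen (25 uM) preceded singleton concentration series (top 50 uM); loss of signal versus DMSO.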

The target of assay [8] is human Phosphoinositide 3-kinase alpha (PI3Ka), PIK3CA (gene 5290) (UniProt P42336). Description: NVS_ENZ_hPI3Ka: NovaScreen (NVS) Enzymatic Assay for human Phosphoinositide 3-kinase alpha (PI3Ka) (AID 2283196). The method, boiled down: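 Chemicals were first screened at 25 uM in duplicate, then hits were run as concentration series up to 50 uM. Enzyme activity was measured by fluorescence after mobility-shift separation, with loss of signal relative to DMSO taken as activity.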
human Phosphoinositide 3-kinase alpha (PI3Ka), PIK3CA (gene 5290), sequence (P42336 whole entry, looked up): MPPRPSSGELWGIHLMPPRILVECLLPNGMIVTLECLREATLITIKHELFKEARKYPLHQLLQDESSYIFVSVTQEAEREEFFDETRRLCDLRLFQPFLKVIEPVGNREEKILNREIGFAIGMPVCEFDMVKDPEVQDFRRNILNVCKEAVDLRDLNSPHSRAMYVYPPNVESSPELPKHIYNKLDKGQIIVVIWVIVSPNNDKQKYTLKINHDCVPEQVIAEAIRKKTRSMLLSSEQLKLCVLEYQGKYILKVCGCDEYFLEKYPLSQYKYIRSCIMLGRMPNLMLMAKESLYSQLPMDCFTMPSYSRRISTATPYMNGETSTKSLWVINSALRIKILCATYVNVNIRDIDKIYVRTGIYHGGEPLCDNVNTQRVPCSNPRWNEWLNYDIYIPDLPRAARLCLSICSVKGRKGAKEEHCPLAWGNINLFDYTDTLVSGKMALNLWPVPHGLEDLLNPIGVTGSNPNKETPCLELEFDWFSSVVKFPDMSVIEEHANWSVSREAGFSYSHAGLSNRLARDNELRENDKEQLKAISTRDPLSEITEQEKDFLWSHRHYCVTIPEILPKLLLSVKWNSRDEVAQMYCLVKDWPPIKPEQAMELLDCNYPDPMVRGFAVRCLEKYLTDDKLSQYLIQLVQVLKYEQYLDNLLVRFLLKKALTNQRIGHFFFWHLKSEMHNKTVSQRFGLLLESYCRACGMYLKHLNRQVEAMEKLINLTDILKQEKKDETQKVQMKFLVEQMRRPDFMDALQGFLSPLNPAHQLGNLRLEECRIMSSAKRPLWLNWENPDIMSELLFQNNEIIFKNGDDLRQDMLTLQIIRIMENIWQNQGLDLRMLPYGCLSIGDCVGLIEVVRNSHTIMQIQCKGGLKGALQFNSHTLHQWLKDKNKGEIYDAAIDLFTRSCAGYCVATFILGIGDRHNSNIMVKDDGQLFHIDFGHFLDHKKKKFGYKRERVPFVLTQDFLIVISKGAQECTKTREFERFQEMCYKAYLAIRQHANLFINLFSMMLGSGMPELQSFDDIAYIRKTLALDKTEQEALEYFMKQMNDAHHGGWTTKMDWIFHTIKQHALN

The target of assay [9] is Mitogen-activated protein kinase 3 (Homo sapiens) (UniProt P27361). Description: NVS_ENZ_hMAPK3: NovaScreen (NVS) Enzymatic Assay for human Mitogen-Activated Protein Kinase 3 (MAPK 3) (AID 2283177). The method, boiled down:
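Chemicals were first tested in duplicate at 25 uM, with hits re-run as concentration series (max 50 uM). Recombinant enzyme activity, measured 1 h post-dose in a cell-free format, was read by fluorescence/mobility shift relative to DMSO.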

Assay [10] deals with human Matrix Metalloproteinase-7 (MMP7), MMP7 (gene 4316) (UniProt P09237). Description: NVS_ENZ_hMMP7: NovaScreen (NVS) Enzymatic Assay for human Matrix Metalloproteinase-7 (MMP7) (AID 2283183). The method, boiled down:
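Compounds first tested at 25 uM in duplicate, then at up to 50 uM in concentration series if active. Protease activity measured by fluorescence intensity 1 h after dosing, with fitting relative to DMSO.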

Assay [11] concerns the target human NIMA (Never In Mitosis Gene A)-Related Kinase 2 (NEK2), NEK2 (gene 4751) (UniProt P51955). Description: NVS_ENZ_hNEK2: NovaScreen (NVS) Enzymatic Assay for human NIMA (Never In Mitosis Gene A)-Related Kinase 2 (NEK2) (AID 2283188). The method, boiled down:
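Compounds were first screened in duplicate at 25 uM, with actives followed up in concentration series. Recombinant NEK2 activity, cell-free, was read 1 h after dosing by fluorescence intensity after mobility-shift separation. Signal loss was scored against DMSO.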

For assay [12], the target named is human Phosphodiesterase 5 (PDE5), PDE5A (gene 8654) (UniProt O76074). Description: NVS_ENZ_hPDE5: NovaScreen (NVS) Enzymatic Assay for human Phosphodiesterase 5 (PDE5) (AID 2283194). Put shortly:
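Screening began in duplicate at 25 uM, with actives taken into concentration-response. Enzyme activity of recombinant PDE5 toward its substrate was measured at 1 h by fluorescence mobility-shift detection, relative to DMSO controls.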

Assay [13] deals with human Phosphodiesterase 10 (PDE10), PDE10A (gene 10846) (UniProt Q9Y233). Description: NVS_ENZ_hPDE10: NovaScreen (NVS) Enzymatic Assay for human Phosphodiesterase 10 (PDE10) (AID 2283195). Put shortly: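 Readout is fluorescence intensity following electrophoretic mobility-shift separation, 1 h after dosing of isolated PDE10A protein. Hits meeting a preset threshold at 25 uM went to concentration series (max 50 uM), analysed relative to DMSO.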

The target in assay [14] is human Phosphodiesterase 4A1 (PDE4A1), PDE4A (gene 5141) (UniProt P27815). Description: NVS_ENZ_hPDE4A1: NovaScreen (NVS) Enzymatic Assay for human Phosphodiesterase 4A1 (PDE4A1) (AID 2283191). The method, boiled down: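 Fluorescent substrate turnover by recombinant PDE4A1 read after 1 h by mobility-shift separation. Primary duplicate screen at 25 uM; hits retested in concentration series with a 50 uM maximum, relative to DMSO.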
human Phosphodiesterase 4A1 (PDE4A1), PDE4A (gene 5141), sequence (P27815 whole entry, looked up): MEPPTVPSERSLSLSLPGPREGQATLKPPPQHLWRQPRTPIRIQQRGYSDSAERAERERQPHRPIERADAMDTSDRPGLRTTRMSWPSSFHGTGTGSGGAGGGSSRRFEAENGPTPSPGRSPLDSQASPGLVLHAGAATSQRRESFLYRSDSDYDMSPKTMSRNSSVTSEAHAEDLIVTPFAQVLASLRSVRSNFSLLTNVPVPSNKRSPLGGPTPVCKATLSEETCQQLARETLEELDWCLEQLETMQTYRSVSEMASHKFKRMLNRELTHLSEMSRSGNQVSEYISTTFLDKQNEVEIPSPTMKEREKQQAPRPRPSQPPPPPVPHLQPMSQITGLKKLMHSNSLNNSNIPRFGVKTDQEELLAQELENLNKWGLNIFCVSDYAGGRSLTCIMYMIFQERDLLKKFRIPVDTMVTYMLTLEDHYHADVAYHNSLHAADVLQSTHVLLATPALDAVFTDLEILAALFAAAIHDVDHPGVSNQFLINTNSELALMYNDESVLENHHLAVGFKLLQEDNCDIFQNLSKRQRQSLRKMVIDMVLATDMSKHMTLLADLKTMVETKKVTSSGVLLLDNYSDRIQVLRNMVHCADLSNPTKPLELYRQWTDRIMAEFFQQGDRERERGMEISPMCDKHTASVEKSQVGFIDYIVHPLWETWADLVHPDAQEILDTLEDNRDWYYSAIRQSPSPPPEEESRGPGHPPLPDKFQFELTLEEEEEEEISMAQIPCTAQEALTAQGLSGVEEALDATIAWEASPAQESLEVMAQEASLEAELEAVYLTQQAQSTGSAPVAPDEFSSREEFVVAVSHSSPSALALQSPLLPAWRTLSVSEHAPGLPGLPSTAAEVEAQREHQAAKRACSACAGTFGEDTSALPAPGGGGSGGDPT

The target of assay [15] is human Matrix Metalloproteinase-2 (MMP2), MMP2 (gene 4313) (UniProt P08253). Description: NVS_ENZ_hMMP2: NovaScreen (NVS) Enzymatic Assay for human Matrix Metalloproteinase-2 (MMP2) (AID 2283184). Put shortly: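 Compounds first screened in duplicate at a single 25 uM, with actives followed up in concentration series. Recombinant human MMP2 cleaves a fluorogenic substrate; fluorescence taken at 1 h, inhibition fitted relative to DMSO.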

In assay [16] the target is human Mitogen-Activated Protein Kinase 1 (MAPK 1), MAPK1 (gene 5594) (UniProt P28482). Description: NVS_ENZ_hMAPK1: NovaScreen (NVS) Enzymatic Assay for human Mitogen-Activated Protein Kinase 1 (MAPK 1) (AID 2283175). Put shortly: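 Cell-free recombinant human MAPK1 enzymatic assay, fluorescence/electrophoretic mobility shift read at 1 h; loss of signal vs DMSO. Primary screen in duplicate at 25 uM; actives (e.g. ≥30% inhibition) run as concentration-response up to 50 uM.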

Assay [17] concerns the target human Matrix Metalloproteinase-1 (MMP1), MMP1 (gene 4312) (UniProt P03956). Description: NVS_ENZ_hMMP1: NovaScreen (NVS) Enzymatic Assay for human Matrix Metalloproteinase-1 (MMP1) (AID 2283181). The method, boiled down: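 Cell-free fluorescent substrate assay of human MMP1, read after 1 h. A single 25 uM duplicate screen was followed by concentration series to a maximum of 50 uM for actives meeting threshold; inhibition analysed against DMSO baseline.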

The target in assay [18] is human Janus Kinase 2 (Jak2), JAK2 (gene 3717) (UniProt O60674). Description: NVS_ENZ_hJak2: NovaScreen (NVS) Enzymatic Assay for human Janus Kinase 2 (Jak2) (AID 2283169). Put shortly: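 Single-point duplicate screen at 25 uM, with hits run in concentration series to a 50 uM top dose. Substrate-product separation by mobility shift with fluorescence detection, 1 h post-dosing; DMSO baseline.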

Records with an inconclusive call do not appear. Some compounds were tested as several samples or in several runs, with calls that do not always agree. Active and inactive are the calls of the source. How the source made its calls: active means hit-call score of the fitted dose curve at least 0.9, where 1 is the maximum; inconclusive means response in the unintended direction; inactive means score below 0.9.

Mitogen-activated protein kinase 3 (Homo sapiens), sequence (P27361 whole entry, looked up): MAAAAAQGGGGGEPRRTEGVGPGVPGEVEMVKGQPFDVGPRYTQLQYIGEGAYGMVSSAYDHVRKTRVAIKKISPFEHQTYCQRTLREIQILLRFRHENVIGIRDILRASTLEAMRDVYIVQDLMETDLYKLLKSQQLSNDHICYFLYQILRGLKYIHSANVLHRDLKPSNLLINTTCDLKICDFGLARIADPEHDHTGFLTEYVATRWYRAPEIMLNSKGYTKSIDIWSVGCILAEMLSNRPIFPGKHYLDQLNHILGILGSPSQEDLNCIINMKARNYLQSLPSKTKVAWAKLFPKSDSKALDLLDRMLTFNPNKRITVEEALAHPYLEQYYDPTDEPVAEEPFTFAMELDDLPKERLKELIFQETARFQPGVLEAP
human Matrix Metalloproteinase-7 (MMP7), MMP7 (gene 4316), sequence (P09237 whole entry, looked up): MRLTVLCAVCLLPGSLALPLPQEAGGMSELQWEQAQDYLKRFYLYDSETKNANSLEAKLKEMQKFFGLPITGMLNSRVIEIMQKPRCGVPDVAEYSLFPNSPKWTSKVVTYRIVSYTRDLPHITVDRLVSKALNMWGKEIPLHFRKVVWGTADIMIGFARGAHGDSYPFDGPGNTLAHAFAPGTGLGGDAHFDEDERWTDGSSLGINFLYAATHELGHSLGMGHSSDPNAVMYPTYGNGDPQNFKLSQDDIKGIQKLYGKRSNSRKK
human Matrix Metalloproteinase-1 (MMP1), MMP1 (gene 4312), sequence (P03956 whole entry, looked up): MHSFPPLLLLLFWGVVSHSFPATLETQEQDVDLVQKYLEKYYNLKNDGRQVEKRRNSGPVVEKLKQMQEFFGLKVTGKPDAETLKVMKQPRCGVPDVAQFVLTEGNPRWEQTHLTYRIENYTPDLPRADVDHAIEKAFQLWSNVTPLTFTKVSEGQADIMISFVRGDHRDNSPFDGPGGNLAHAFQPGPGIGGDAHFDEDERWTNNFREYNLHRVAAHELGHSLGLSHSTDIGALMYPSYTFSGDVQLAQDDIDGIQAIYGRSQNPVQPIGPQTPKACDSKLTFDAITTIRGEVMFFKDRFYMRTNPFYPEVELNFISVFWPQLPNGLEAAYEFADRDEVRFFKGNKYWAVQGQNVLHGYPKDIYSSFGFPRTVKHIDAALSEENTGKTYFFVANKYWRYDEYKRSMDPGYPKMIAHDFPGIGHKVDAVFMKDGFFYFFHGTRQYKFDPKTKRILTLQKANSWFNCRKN

Take `CN1CSC(=S)N(C)C1`: the compound was classed as inactive in [1].

As to `CNC(=O)CSP(=S)(OC)OC`, the result in [1] was inactive.

Usually AC50 stands for the midpoint of the concentration-response curve, whichever way the signal moves. As for `O=C(O)C(F)(F)C(F)(F)C(F)(F)C(F)(F)C(F)(F)C(F)(F)C(F)(F)F`, the compound was called inactive in [2], in [3], in [4], in assay [5], in assay [6] and in [1]. The result in assay [7] was inactive. Further, the AC50 in assay [8] was 11.3 µM (active).

Turning to `N#Cc1c(Cl)c(Cl)c(Cl)c(C#N)c1Cl`, the outcome in [9], in assay [10], in [11] and in assay [13] was inactive. Moreover, the AC50 in assay [12] was 31.8 µM (active); in assay [8] it was 33.1 µM (active).

On to `COC(=O)c1ccccc1S(=O)(=O)NC(=O)Nc1nc(C)nc(OC)n1`, for which the compound was called inactive in assay [5].

For the compound `CCS(=O)(=O)c1cccnc1S(=O)(=O)NC(=O)Nc1nc(OC)cc(OC)n1`, the outcome in assay [8] was inactive.

Regarding `CCOc1nc(NC)nc(NC(=O)NS(=O)(=O)c2ccccc2C(=O)OC)n1`, in [14], the AC50 is 14.8 µM (active).

In the case of `CCC(C)(C)C(=O)OC1=C(c2ccc(Cl)cc2Cl)C(=O)OC12CCCCC2`, in assay [15], the call was inactive.

Take `O=[N+]([O-])/N=C1\NCCN1Cc1ccc(Cl)nc1`: the call in [9] and in [8] was inactive.

On to `COC(=O)c1ccccc1S(=O)(=O)NC(=O)N(C)c1nc(C)nc(OC)n1`, for which the call in [16], in assay [9], in assay [6] and in [7] was inactive. Further, the figures for the AC50 in assay [3] and in assay [14] were 9.14 µM (active) and 25 µM (active), respectively.

For `Oc1ccc(Cl)cc1Cc1ccccc1`, the compound was classed as inactive in assay [3], in assay [17], in assay [1], in [14], in [12] and in assay [8]. Further, the AC50 in assay [17] was 6.03 µM (active); in assay [10], 6.41 µM (active).

With `COP(=S)(OC)Oc1ccc([N+](=O)[O-])cc1`, the outcome in assay [14] was inactive.

As for `CC[C@H](C)[C@H]1O[C@]2(C=C[C@@H]1C)C[C@@H]1C[C@@H](C/C=C(\C)[C@@H](O[C@H]3C[C@H](OC)[C@@H](O[C@H]4C[C@H](OC)[C@@H](O)[C@H](C)O4)[C@H](C)O3)[C@@H](C)/C=C/C=C3\CO[C@@H]4[C@H](O)C(C)=C[C@@H](C(=O)O1)[C@]34O)O2` (tested in a mixture with another compound), the AC50 in [18] is 13.8 µM (active); in assay [5] it was 25 µM (active); in assay [1] it was 5.22 µM (active); in assay [8], 5.57 µM (active).

The record behind these values is PubChem BioAssay (EPA / NIEHS).
